Source: PubChem BioAssay (NCI)
Compounds without any hit were thinned out: in the full panel of roughly 83,000, 20% have a hit.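 Step 1: grow cells in 96-well plates. Step 2: add test compound at a single concentration. Step 3: incubate 48 h. Step 4: record percent growth.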 Active and inactive are the calls of the source.

What follows are compounds tested on NCI-H322M lung (assay: NCI-60 one-dose screen, 48 h (100 = growth as untreated, 0 = no growth, -100 = all killed)). Details: 10 µM unless noted.
Method: Growth inhibition of the NCI-H322M human Non-Small Cell Lung tumor cell line is measured as a screen for anti-cancer activity. Cells are grown in 96 well plates and exposed to the test compound for 48 hours. Compounds are tested at a single concentration, which is 10^-5 M for most compounds. The reported endpoint is percent growth (GI% or GIPRCNT), where numbers from 0 - 100% represent growth inhibition, and numbers from -100% - 0 represent cell death. For example, a value of 40 represents 60% growth inhibition. A value of 0 means no net growth occurred over the course of the experiment. A value of -40 indicates 40% of cells at the beginning of the experiment died by the end of the experiment. A value of -100 means all cells are dead at the end of the experiment.
NCI-60 Human Tumor Cell Lines Screen was performed using the standard one-dose NCI protocol, which is described in more detail at https://dtp.cancer.gov/discovery_development/nci-60/default.htm.
Compounds with GIPRCNT values below 10 were considered active. Activity score was based on GIPRCNT using the following formula: […]
Score is 0 for GIPRCNT values of 100 or above, 50 for GIPRCNT values of 0, and 100 for GIPRCNT values of -100.

| Structure (SMILES) | growth |
| --- | --- |
| O=C(Nc1cccc2[nH]c(C(F)(F)F)nc12)c1ccc(-n2cnnn2)cc1 | 107% (inactive) |
| C#CCOc1ccc2ncnc(N3CCN(C(=O)CCl)CC3)c2c1 | 99.3% [8.25 µM] (inactive) |
| COc1ccc(C(=O)/C=C/c2cccnc2Nc2cc(OC)c(OC)c(OC)c2)cc1 | 80.5% (inactive) |
| COc1cc2c(cc1-c1c(C)noc1C)ncc1nc(C3CCOCC3)n([C@H](C)COC(F)F)c12 | 41.2% (inactive) |
| COc1ccc(/C=C\c2cc(OC)c(OC)c(OC)c2)cc1OC(=O)c1cccc(Cn2cc(CCOC(=O)[C@H](N)Cc3cn(C)c4ccccc34)nn2)c1 | 50.1% (inactive) |
| CN(CCCCCl)P(=O)(OCc1ccc([N+](=O)[O-])o1)C(F)(F)c1ccc(CC(=O)NC[C@@H](O)/C=C\[C@@H](O)[C@H](CO)Cc2ccccc2)cc1 (stereo not given in full) | 96.6% (inactive) |
| Nc1ccc(-c2cc3c(NCc4ccccc4)ncnc3s2)cc1 | 60.7% (inactive) |
| Nc1ccc(-c2cc3c(Nc4ccc(Oc5cccc(C(F)(F)F)c5)c(Cl)c4)ncnc3s2)cc1 | 61.9% (inactive) |
| Brc1ccc(-c2csc(Nc3ccccn3)n2)cc1 | 95.2% (inactive) |
| O=C(COc1ccc(-c2nc3cc(Cl)c(Cl)cc3[nH]2)cc1)N=Nc1c(O)[nH]c2ccccc12 | 4.51% (active) |
| CSc1nc(Nc2cccc(NC(=O)/C(C#N)=C/c3c(Cl)cccc3Cl)c2)c(C#N)c(-c2cccc([N+](=O)[O-])c2)n1 | 85.5% (inactive) |
| CC(C)CSc1nc(N)nc2c1ncn2C1OC(CO)C(O)C1O (stereo not given) | 101% (inactive) |
| CSc1ccc(SC2c3ccc(C)cc3Oc3nc(N)c(C#N)c(N)c32)cc1 (stereo not given) | -20.9% (active) |
| Cn1ncc2c(=O)nc3c(-c4ccccc4)n[nH]n3c21 | 80.9% (inactive) |
| OCCN1CCN(c2nc(Nc3ccc(-c4nc5ccccc5[nH]4)cc3)c3cn[nH]c3n2)CC1 | -89.8% (active) |
| COC(=O)c1ccc2oc(NC(=O)c3ccc(Nc4ccc([N+](=O)[O-])cc4C)c([N+](=O)[O-])c3)nc2c1 | 101% (inactive) |
| O=c1ccccc(-c2ccc(-c3ccco3)cc2)c1O | 21.6% (inactive) |
| O=C(Cn1cccc(Nc2ccccc2)c1=O)Nc1ccccc1 | 114% (inactive) |
| CCc1c(Nc2ccccc2C)nc(N)[nH]c1=O | 103% (inactive) |
| Cc1nn(-c2cc(=O)[nH]c3ccc(Cl)cc23)c(N)c1C#N | 98.2% (inactive) |

| Structure (SMILES) | growth |
| --- | --- |
| N#Cc1c(-c2ccc(Cl)cc2)nc(N/N=C/c2cccc(Br)c2)nc1N1CCOCC1 | 90.6% (inactive) |
| O=S(=O)(Nc1ccc(I)cc1F)c1ccc(-c2cnc(C3CC3)o2)cc1 | 86.2% (inactive) |
| CSc1nc2c(c(=O)[nH]1)C1(C(=O)Nc3ccccc31)c1c(nc(SC)[nH]c1=O)N2 | 92.5% (inactive) |
| CCC([N+](=O)[O-])S(=O)(=O)c1ccc(C)cc1 (stereo not given) | 112% (inactive) |
| CCOc1ccc(-n2nc(C(=O)Nc3cc(OC)c(OC)c(OC)c3)nc2-c2cc(OC)c(OC)c(OC)c2)cc1 | 89.2% (inactive) |
| Cc1oc(-c2ccc(Cl)cc2Cl)cc1C(=O)Nc1nccs1 | 91.1% (inactive) |
| O=C1/C(=C/c2ccccc2O)N=C2SCCCN12 | 97.5% (inactive) |
| Cc1nn(-c2cc(=O)[nH]c3ccccc23)c(N)c1C#N | 97% (inactive) |
| COc1ccccc1Nc1nc(-c2cc3cccc(C(F)(F)F)c3oc2=O)cs1 | 33% (inactive) |
| O=C(/C=C/c1ccc(C(F)(F)F)cc1)Nc1ccc(C=C2c3ccccc3C(=O)c3ccccc32)cc1 | 97.3% (inactive) |
| CCCCC/C(C=C(C#N)C#N)=C/c1ccccc1 | 102% (inactive) |
| CC(C)CC1C(=O)N2CCC[C@H]2C2(O)O[C@](NC(=O)C3C=C4c5cccc6[nH]c(Br)c(c56)C[C@H]4N(C)C3)(C(C)C)C(=O)N12 (stereo not given in full) | 71.8% (inactive) |
| Cc1cc2nc(NC(=O)CN3CCN(CCN4C(=O)c5cccc6cccc(c56)C4=O)CC3)sc2cc1C | 85.2% (inactive) |
| Cc1cc(N2CCCC2)nc(NC2CCCC(Nc3ccnc4cc(Cl)ccc34)C2)n1 (stereo not given) | -42.6% (active) |
| COc1ccc(-c2cc(C(=O)N=Nc3c(O)[nH]c4ccc(Br)cc34)no2)cc1 | 99% (inactive) |
| O=C(Cc1ccc(/C=C/C(=O)c2ncc[nH]2)cc1)Nc1ccccc1 | 67.4% (inactive) |
| O=C1C=C(O)C(=O)C(CC2=C(O)C(=O)C=C(O)C2=O)=C1O | 105% (inactive) |
| COc1ccc(-c2cc(=O)c3c(OC)c4ccoc4cc3o2)cc1 | 77.8% (inactive) |
| NC(CSC(c1ccccc1)(c1ccccc1)c1ccc(Cl)cc1)C(=O)O (stereo not given) | 36.5% (inactive) |
| COc1ccc(C(=O)c2sc3nc4c(c(-c5cccnc5)c3c2N)CCCC4)cc1OC | 99.5% (inactive) |
